Article PMC12215968

Target: CCT7 (UniProt Q99832)
Test: cross-linking mass spectrometry
Conditions: TSTO, in cells

Chain of CCT7 (Q99832 whole entry): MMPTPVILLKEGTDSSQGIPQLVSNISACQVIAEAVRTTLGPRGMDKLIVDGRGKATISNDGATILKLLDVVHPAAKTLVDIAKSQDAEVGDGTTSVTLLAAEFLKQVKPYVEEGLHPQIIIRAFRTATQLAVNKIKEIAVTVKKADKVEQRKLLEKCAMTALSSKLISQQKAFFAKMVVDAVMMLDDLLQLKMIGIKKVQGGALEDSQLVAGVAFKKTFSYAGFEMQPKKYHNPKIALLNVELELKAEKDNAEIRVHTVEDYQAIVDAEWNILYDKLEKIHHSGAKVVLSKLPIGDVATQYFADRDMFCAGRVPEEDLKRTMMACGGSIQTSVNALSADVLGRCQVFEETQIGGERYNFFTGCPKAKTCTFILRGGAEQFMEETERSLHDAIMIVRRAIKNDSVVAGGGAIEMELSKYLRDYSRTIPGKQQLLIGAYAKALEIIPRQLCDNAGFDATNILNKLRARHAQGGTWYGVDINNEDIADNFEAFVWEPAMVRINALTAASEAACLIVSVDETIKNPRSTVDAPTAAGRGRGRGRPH
Chain of VBP1, P61758 (P61758 whole entry): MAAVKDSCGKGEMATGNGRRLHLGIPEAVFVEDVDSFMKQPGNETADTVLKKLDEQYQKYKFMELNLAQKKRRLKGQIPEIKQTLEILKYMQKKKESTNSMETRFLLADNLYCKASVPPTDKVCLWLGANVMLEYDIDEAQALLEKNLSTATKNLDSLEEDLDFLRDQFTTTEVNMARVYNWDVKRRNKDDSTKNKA
Chain of CCT8, P50990 (P50990 whole entry): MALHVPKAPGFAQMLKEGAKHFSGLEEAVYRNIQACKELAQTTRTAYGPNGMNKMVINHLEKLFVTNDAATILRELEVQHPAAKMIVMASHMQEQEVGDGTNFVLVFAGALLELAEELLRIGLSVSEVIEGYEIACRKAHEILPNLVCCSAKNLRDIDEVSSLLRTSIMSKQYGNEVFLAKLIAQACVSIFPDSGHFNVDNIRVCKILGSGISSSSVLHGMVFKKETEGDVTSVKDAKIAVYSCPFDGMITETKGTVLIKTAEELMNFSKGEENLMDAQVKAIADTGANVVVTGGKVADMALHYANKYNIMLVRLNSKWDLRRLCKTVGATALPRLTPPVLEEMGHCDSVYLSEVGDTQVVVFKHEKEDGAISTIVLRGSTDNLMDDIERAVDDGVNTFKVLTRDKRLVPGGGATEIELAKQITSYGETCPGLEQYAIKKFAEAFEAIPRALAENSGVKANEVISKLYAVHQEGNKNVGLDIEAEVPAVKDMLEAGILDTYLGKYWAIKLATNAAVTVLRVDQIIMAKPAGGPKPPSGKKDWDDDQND
Chain of CCT5, P48643 (P48643 whole entry): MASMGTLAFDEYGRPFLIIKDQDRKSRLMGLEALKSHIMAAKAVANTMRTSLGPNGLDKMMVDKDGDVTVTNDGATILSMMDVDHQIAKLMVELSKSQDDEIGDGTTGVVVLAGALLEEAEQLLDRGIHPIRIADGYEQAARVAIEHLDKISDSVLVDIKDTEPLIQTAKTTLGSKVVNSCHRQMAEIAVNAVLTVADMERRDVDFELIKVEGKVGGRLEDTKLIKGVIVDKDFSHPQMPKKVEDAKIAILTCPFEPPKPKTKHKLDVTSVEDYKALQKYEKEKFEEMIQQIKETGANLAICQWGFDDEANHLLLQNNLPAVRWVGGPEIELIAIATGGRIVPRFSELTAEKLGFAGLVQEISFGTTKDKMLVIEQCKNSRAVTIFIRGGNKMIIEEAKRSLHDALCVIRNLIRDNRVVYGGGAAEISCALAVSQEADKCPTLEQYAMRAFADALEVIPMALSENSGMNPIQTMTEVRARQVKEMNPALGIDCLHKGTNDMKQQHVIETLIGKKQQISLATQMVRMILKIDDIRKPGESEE
Chain of CCT2, P78371 (P78371 whole entry): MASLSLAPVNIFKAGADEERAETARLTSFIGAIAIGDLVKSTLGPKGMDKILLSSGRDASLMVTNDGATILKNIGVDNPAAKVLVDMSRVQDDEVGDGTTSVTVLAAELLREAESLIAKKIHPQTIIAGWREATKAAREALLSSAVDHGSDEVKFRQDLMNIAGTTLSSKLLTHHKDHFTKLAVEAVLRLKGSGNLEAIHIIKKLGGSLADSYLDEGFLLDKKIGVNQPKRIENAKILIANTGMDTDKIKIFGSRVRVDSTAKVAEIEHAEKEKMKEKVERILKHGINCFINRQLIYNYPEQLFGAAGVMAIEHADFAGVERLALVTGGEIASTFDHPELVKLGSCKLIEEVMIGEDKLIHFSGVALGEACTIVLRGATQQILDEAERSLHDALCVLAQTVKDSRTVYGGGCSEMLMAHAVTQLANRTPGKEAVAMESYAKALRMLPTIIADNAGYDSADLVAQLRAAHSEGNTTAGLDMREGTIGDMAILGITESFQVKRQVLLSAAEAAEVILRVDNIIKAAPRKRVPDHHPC

CCT2, P78371 was tested. Which cross-linked residues did it give?
Its cross-linked residues is “K248 - K250”.

For VBP1, P61758, which cross-linked residues is on record?
The cross-linked residues was “K189 - K292”.

Which cross-linked residues does the source give for CCT5, P48643 here?
The cross-linked residues was “K232 - K250”.

CCT8, P50990 was tested. Which cross-linked residues did it give?
The cross-linked residues was “K270 - K280”.
